Laboratory results from PubChem BioAssay AID1159580 (chemical genetic matrix, 2015).
Several values for one entry are separate records, joined by “and”; a condition that tells them apart may be missing. Equal values may be shown once. In all, about 5,500 compounds went through this assay and about 2,000 (36%) were called active. Not shown: some 18% with an inconclusive outcome. Rule as the data show it: active = normalized growth mostly below about 0.91 (no sharp cut-off); inconclusive = no clear call, values can overlap the other calls; inactive = mostly above about 0.92. Some of the results follow.

Assay: chemical genetic growth profiling, strain panel (AID 1159580);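 also: tested at 20 µM; growth read once vehicle control cultures reached saturation at 30 °C; 1 = growth at the plate median or of vehicle wells; lower values mean less growth of the strain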
Conditions: growth OD

Measured: normalized growth

CC(CCc1ccccc1)NC(C)C(O)c1ccc(O)cc1 (stereo not given)
inactive: S. cerevisiae deletion strains, locus YJR075W, strain HOC1, hits give low values 1.01 | S. cerevisiae deletion strains, locus YKL009W, strain mrt4, hits give low values 0.988 | S. cerevisiae deletion strains, locus YKL068W, hits give low values 0.987 | S. cerevisiae deletion strains, locus YKL085W, strain MDH1 (second series), hits give low values 0.997 | S. cerevisiae deletion strains, locus YKL085W, strain MDH1, hits give low values 0.997 | S. cerevisiae deletion strains, locus YKL160W, strain elf1, hits give low values 1 | S. cerevisiae deletion strains, locus YKL190W, strain CNB1, hits give low values 0.99 | S. cerevisiae deletion strains, locus YKR001C, strain vps1, hits give low values 0.97 | S. cerevisiae deletion strains, locus YKR026C, strain gcn3, hits give low values 1 | S. cerevisiae deletion strains, locus YKR091W, strain srl3, hits give low values 1 | S. cerevisiae deletion strains, locus YLL001W, strain dnm1, hits give low values 1.01 | S. cerevisiae deletion strains, locus YLL026W, hits give low values 1 | S. cerevisiae deletion strains, locus YLL041C, strain sdh2, hits give low values 0.999 | S. cerevisiae deletion strains, locus YLR027C, strain aat2, hits give low values 0.994 | S. cerevisiae deletion strains, locus YLR039C, strain RIC1, hits give low values 1.01 | S. cerevisiae deletion strains, locus YLR058C, strain SHM2, hits give low values 0.976 | S. cerevisiae deletion strains, locus YLR102C, strain apc9, hits give low values 0.99 | S. cerevisiae deletion strains, locus YLR113W, strain HOG1, hits give low values 0.995 | S. cerevisiae deletion strains, locus YLR221C, strain rsa3, hits give low values 1.02 | S. cerevisiae deletion strains, locus YLR258W, strain gsy2, hits give low values 1 | S. cerevisiae deletion strains, locus YLR262C, strain YPT6 (second series), hits give low values 0.96 | S. cerevisiae deletion strains, locus YLR262C, strain YPT6, hits give low values 0.99 | S. cerevisiae deletion strains, locus YLR268W, strain sec22, hits give low values 1.04 | S. cerevisiae deletion strains, locus YLR320W, strain mms22, hits give low values 1.02 | S. cerevisiae deletion strains, locus YLR330W, strain CHS5, hits give low values 0.997 | S. cerevisiae deletion strains, locus YLR342W, strain FKS1 (second series), hits give low values 1.01 | S. cerevisiae deletion strains, locus YLR342W, strain FKS1, hits give low values 1 | S. cerevisiae deletion strains, locus YLR357W, strain rsc2, hits give low values 0.983 | S. cerevisiae deletion strains, locus YLR370C, strain arc18, hits give low values 1 | S. cerevisiae deletion strains, locus YLR371W, strain rom2, hits give low values 0.974 | S. cerevisiae deletion strains, locus YLR384C, strain iki3, hits give low values 1.01 | S. cerevisiae deletion strains, locus YLR418C, strain cdc73, hits give low values 0.997 | S. cerevisiae deletion strains, locus YML016C, strain PPZ1, hits give low values 0.993 | S. cerevisiae deletion strains, locus YML032C, strain rad52, hits give low values 1 | S. cerevisiae deletion strains, locus YML120C, strain ndi1, hits give low values 1.01 | S. cerevisiae deletion strains, locus YML124C, strain tub3, hits give low values 0.982 | S. cerevisiae deletion strains, locus YMR058W, strain fet3, hits give low values 0.998 | S. cerevisiae deletion strains, locus YMR078C, strain ctf18, hits give low values 0.987 | S. cerevisiae deletion strains, locus YMR125W, strain sto1, hits give low values 1.01 | S. cerevisiae deletion strains, locus YMR129W, hits give low values 0.984 | S. cerevisiae deletion strains, locus YMR205C, strain PFK2, hits give low values 1.02 | S. cerevisiae deletion strains, locus YMR223W, strain ubp8, hits give low values 0.989 | S. cerevisiae deletion strains, locus YMR231W, strain pep5, hits give low values 1 | S. cerevisiae deletion strains, locus YMR263W, strain SAP30, hits give low values 1.01 | S. cerevisiae deletion strains, locus YMR307W, strain GAS1, hits give low values 1.05 | S. cerevisiae deletion strains, locus YNL067W, strain RPL9B, hits give low values 0.995 | S. cerevisiae deletion strains, locus YNL071W, strain lat1, hits give low values 0.999 | S. cerevisiae deletion strains, locus YNL128W, strain TEP1, hits give low values 1.01 | S. cerevisiae deletion strains, locus YNL153C, strain GIM3, hits give low values 1 | S. cerevisiae deletion strains, locus YNL175C, strain NOP13, hits give low values 1.01 | S. cerevisiae deletion strains, locus YNL183C, strain NPR1, hits give low values 0.944 | S. cerevisiae deletion strains, locus YNL197C, strain WHI3, hits give low values 1.01 | S. cerevisiae deletion strains, locus YNL209W, strain ssb2, hits give low values 1 | S. cerevisiae deletion strains, locus YNL224C, strain SQS1, hits give low values 1.01 | S. cerevisiae deletion strains, locus YNL233W, strain BNI4, hits give low values 0.992 | S. cerevisiae deletion strains, locus YNL248C, strain rpa49, hits give low values 0.991 | S. cerevisiae deletion strains, locus YNL250W, strain rad50, hits give low values 0.986 | S. cerevisiae deletion strains, locus YNL271C, strain bni1, hits give low values 0.994 | S. cerevisiae deletion strains, locus YNL298W, strain CLA4, hits give low values 1.01 | S. cerevisiae deletion strains, locus YNL307C, strain MCK1, hits give low values 0.987 | S. cerevisiae deletion strains, locus YNL322C, strain KRE1 (second series), hits give low values 1.01 | S. cerevisiae deletion strains, locus YNL322C, strain KRE1, hits give low values 0.994 and 0.998 | S. cerevisiae deletion strains, locus YNR049C, strain mso1, hits give low values 1 | S. cerevisiae deletion strains, locus YNR052C, strain pop2, hits give low values 1 | S. cerevisiae deletion strains, locus YOL006C, strain TOP1, hits give low values 0.948 | S. cerevisiae deletion strains, locus YOL012C, strain htz1 1.21 | S. cerevisiae deletion strains, locus YOL147C, strain pex11, hits give low values 0.99 | S. cerevisiae deletion strains, locus YOR001W, strain rrp6, hits give low values 0.989 | S. cerevisiae deletion strains, locus YOR061W, strain CKA2, hits give low values 0.962 | S. cerevisiae deletion strains, locus YOR069W, strain VPS5, hits give low values 0.996 | S. cerevisiae deletion strains, locus YOR070C, strain gyp1, hits give low values 0.999 | S. cerevisiae deletion strains, locus YOR080W, strain dia2, hits give low values 0.994 | S. cerevisiae deletion strains, locus YOR083W, strain WHI5 (second series), hits give low values 1.01 | S. cerevisiae deletion strains, locus YOR083W, strain WHI5, hits give low values 1 | S. cerevisiae deletion strains, locus YOR106W, strain vam3, hits give low values 0.985 | S. cerevisiae deletion strains, locus YOR136W, strain idh2, hits give low values 0.988 | S. cerevisiae deletion strains, locus YOR144C, strain elg1, hits give low values 0.992 | S. cerevisiae deletion strains, locus YOR184W, strain ser1, hits give low values 0.99 | S. cerevisiae deletion strains, locus YOR231W, strain MKK1, hits give low values 1.02 | S. cerevisiae deletion strains, locus YOR265W, strain rbl2, hits give low values 1.01 | S. cerevisiae deletion strains, locus YOR270C, strain vph1, hits give low values 0.979 | S. cerevisiae deletion strains, locus YOR290C, strain snf2, hits give low values 1.01 | S. cerevisiae deletion strains, locus YOR316C, strain cot1, hits give low values 0.995 | S. cerevisiae deletion strains, locus YPL051W, strain arl3, hits give low values 1.02 | S. cerevisiae deletion strains, locus YPL078C, strain atp4, hits give low values 1 | S. cerevisiae deletion strains, locus YPL106C, strain sse1, hits give low values 0.977 | S. cerevisiae deletion strains, locus YPL240C, strain hsp82, hits give low values 1 | S. cerevisiae deletion strains, locus YPL241C, strain CIN2, hits give low values 0.997 | S. cerevisiae deletion strains, locus YPL256C, strain CLN2, hits give low values 0.969 | S. cerevisiae deletion strains, locus YPR119W, strain clb2, hits give low values 0.981 | S. cerevisiae deletion strains, locus YPR141C, strain kar3, hits give low values 0.976 | S. cerevisiae deletion strains, locus YPR163C, strain tif3, hits give low values 0.986 | S. cerevisiae deletion strains, locus YPR167C, strain met16, hits give low values 0.989 | S. cerevisiae deletion strains, strain wtn01, hits give low values 1 | S. cerevisiae strains, strain wild type, hits give low values 0.995
